Test results published in PubChem BioAssay AID1159580 (chemical genetic matrix, 2015).
Among all 5,500 compounds or so, about 2,000 (36%) were called active. About 18% were inconclusive and are not listed. Cut-off read from the data, not from the text of the source: active = normalized growth mostly below about 0.91 (no sharp cut-off); inconclusive = no clear call, values can overlap the other calls; inactive = mostly above about 0.92. This is one part of the list.

Experiment: chemical genetic growth profiling, strain panel (AID 1159580);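 note: tested at 20 µM; growth read once vehicle control cultures reached saturation at 30 °C; 1 = growth at the plate median or of vehicle wells; lower values mean less growth of the strain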
Conditions: growth OD

Measured: normalized growth

CCCC(=O)Nc1ccc(OCC(O)CNC(C)C)c(C(C)=O)c1 (configuration not stated)
inactive: S. cerevisiae deletion strains, locus YJR075W, strain HOC1, stronger effect = lower value 1.03 | S. cerevisiae deletion strains, locus YKL009W, strain mrt4, stronger effect = lower value 1.02 | S. cerevisiae deletion strains, locus YKL068W, stronger effect = lower value 1.02 | S. cerevisiae deletion strains, locus YKL085W, strain MDH1 (second series), stronger effect = lower value 1.01 | S. cerevisiae deletion strains, locus YKL085W, strain MDH1, stronger effect = lower value 1.01 | S. cerevisiae deletion strains, locus YKL160W, strain elf1, stronger effect = lower value 1.02 | S. cerevisiae deletion strains, locus YKL190W, strain CNB1, stronger effect = lower value 1.01 | S. cerevisiae deletion strains, locus YKR001C, strain vps1, stronger effect = lower value 1.04 | S. cerevisiae deletion strains, locus YKR026C, strain gcn3, stronger effect = lower value 1.01 | S. cerevisiae deletion strains, locus YKR091W, strain srl3, stronger effect = lower value 1 | S. cerevisiae deletion strains, locus YLL001W, strain dnm1, stronger effect = lower value 1.02 | S. cerevisiae deletion strains, locus YLL026W, stronger effect = lower value 1.01 | S. cerevisiae deletion strains, locus YLL041C, strain sdh2, stronger effect = lower value 1.01 | S. cerevisiae deletion strains, locus YLR027C, strain aat2, stronger effect = lower value 1.01 | S. cerevisiae deletion strains, locus YLR039C, strain RIC1, stronger effect = lower value 1.06 | S. cerevisiae deletion strains, locus YLR058C, strain SHM2, stronger effect = lower value 1.01 | S. cerevisiae deletion strains, locus YLR102C, strain apc9, stronger effect = lower value 1.01 | S. cerevisiae deletion strains, locus YLR113W, strain HOG1, stronger effect = lower value 0.999 | S. cerevisiae deletion strains, locus YLR221C, strain rsa3, stronger effect = lower value 1.01 | S. cerevisiae deletion strains, locus YLR258W, strain gsy2, stronger effect = lower value 1.02 | S. cerevisiae deletion strains, locus YLR262C, strain YPT6 (second series), stronger effect = lower value 1.02 | S. cerevisiae deletion strains, locus YLR262C, strain YPT6, stronger effect = lower value 1.02 | S. cerevisiae deletion strains, locus YLR268W, strain sec22, stronger effect = lower value 1.05 | S. cerevisiae deletion strains, locus YLR320W, strain mms22, stronger effect = lower value 1 | S. cerevisiae deletion strains, locus YLR330W, strain CHS5, stronger effect = lower value 1.01 | S. cerevisiae deletion strains, locus YLR342W, strain FKS1 (second series), stronger effect = lower value 1 | S. cerevisiae deletion strains, locus YLR342W, strain FKS1, stronger effect = lower value 1.01 | S. cerevisiae deletion strains, locus YLR357W, strain rsc2, stronger effect = lower value 0.97 | S. cerevisiae deletion strains, locus YLR370C, strain arc18, stronger effect = lower value 1.02 | S. cerevisiae deletion strains, locus YLR371W, strain rom2, stronger effect = lower value 1.02 | S. cerevisiae deletion strains, locus YLR384C, strain iki3, stronger effect = lower value 1.01 | S. cerevisiae deletion strains, locus YLR418C, strain cdc73, stronger effect = lower value 1.05 | S. cerevisiae deletion strains, locus YML016C, strain PPZ1, stronger effect = lower value 1.01 | S. cerevisiae deletion strains, locus YML032C, strain rad52, stronger effect = lower value 1.02 | S. cerevisiae deletion strains, locus YML120C, strain ndi1, stronger effect = lower value 0.999 | S. cerevisiae deletion strains, locus YML124C, strain tub3, stronger effect = lower value 1.02 | S. cerevisiae deletion strains, locus YMR058W, strain fet3, stronger effect = lower value 1 | S. cerevisiae deletion strains, locus YMR078C, strain ctf18, stronger effect = lower value 1.02 | S. cerevisiae deletion strains, locus YMR125W, strain sto1, stronger effect = lower value 1 | S. cerevisiae deletion strains, locus YMR129W, stronger effect = lower value 1.01 | S. cerevisiae deletion strains, locus YMR205C, strain PFK2, stronger effect = lower value 1 | S. cerevisiae deletion strains, locus YMR223W, strain ubp8, stronger effect = lower value 1 | S. cerevisiae deletion strains, locus YMR231W, strain pep5, stronger effect = lower value 1.02 | S. cerevisiae deletion strains, locus YMR263W, strain SAP30, stronger effect = lower value 1.02 | S. cerevisiae deletion strains, locus YMR307W, strain GAS1, stronger effect = lower value 1.03 | S. cerevisiae deletion strains, locus YNL067W, strain RPL9B, stronger effect = lower value 1.03 | S. cerevisiae deletion strains, locus YNL071W, strain lat1, stronger effect = lower value 1.02 | S. cerevisiae deletion strains, locus YNL128W, strain TEP1, stronger effect = lower value 1.01 | S. cerevisiae deletion strains, locus YNL153C, strain GIM3, stronger effect = lower value 1.02 | S. cerevisiae deletion strains, locus YNL183C, strain NPR1, stronger effect = lower value 0.97 | S. cerevisiae deletion strains, locus YNL209W, strain ssb2, stronger effect = lower value 1.04 | S. cerevisiae deletion strains, locus YNL233W, strain BNI4, stronger effect = lower value 1.01 | S. cerevisiae deletion strains, locus YNL248C, strain rpa49, stronger effect = lower value 1.03 | S. cerevisiae deletion strains, locus YNL250W, strain rad50, stronger effect = lower value 1.01 | S. cerevisiae deletion strains, locus YNL271C, strain bni1, stronger effect = lower value 1.02 | S. cerevisiae deletion strains, locus YNL298W, strain CLA4, stronger effect = lower value 1.02 | S. cerevisiae deletion strains, locus YNL307C, strain MCK1, stronger effect = lower value 1.02 | S. cerevisiae deletion strains, locus YNL322C, strain KRE1 (second series), stronger effect = lower value 1.03 | S. cerevisiae deletion strains, locus YNL322C, strain KRE1, stronger effect = lower value 1.01 | S. cerevisiae deletion strains, locus YNR049C, strain mso1, stronger effect = lower value 1.01 | S. cerevisiae deletion strains, locus YNR052C, strain pop2, stronger effect = lower value 1.02 | S. cerevisiae deletion strains, locus YOL006C, strain TOP1, stronger effect = lower value 1.07 | S. cerevisiae deletion strains, locus YOL012C, strain htz1 0.744 | S. cerevisiae deletion strains, locus YOL147C, strain pex11, stronger effect = lower value 1.02 | S. cerevisiae deletion strains, locus YOR001W, strain rrp6, stronger effect = lower value 1.01 | S. cerevisiae deletion strains, locus YOR061W, strain CKA2, stronger effect = lower value 1.01 | S. cerevisiae deletion strains, locus YOR069W, strain VPS5, stronger effect = lower value 1.01 | S. cerevisiae deletion strains, locus YOR070C, strain gyp1, stronger effect = lower value 1.02 | S. cerevisiae deletion strains, locus YOR080W, strain dia2, stronger effect = lower value 1.02 | S. cerevisiae deletion strains, locus YOR083W, strain WHI5, stronger effect = lower value 0.988 | S. cerevisiae deletion strains, locus YOR106W, strain vam3, stronger effect = lower value 1.03 | S. cerevisiae deletion strains, locus YOR136W, strain idh2, stronger effect = lower value 1.01 | S. cerevisiae deletion strains, locus YOR144C, strain elg1, stronger effect = lower value 1.02 | S. cerevisiae deletion strains, locus YOR184W, strain ser1, stronger effect = lower value 1.03 | S. cerevisiae deletion strains, locus YOR231W, strain MKK1, stronger effect = lower value 0.993 | S. cerevisiae deletion strains, locus YOR265W, strain rbl2, stronger effect = lower value 1.02 | S. cerevisiae deletion strains, locus YOR270C, strain vph1, stronger effect = lower value 1.07 | S. cerevisiae deletion strains, locus YOR290C, strain snf2, stronger effect = lower value 1.05 | S. cerevisiae deletion strains, locus YOR316C, strain cot1, stronger effect = lower value 1.02 | S. cerevisiae deletion strains, locus YPL051W, strain arl3, stronger effect = lower value 1 | S. cerevisiae deletion strains, locus YPL055C, strain LGE1, stronger effect = lower value 1.07 | S. cerevisiae deletion strains, locus YPL078C, strain atp4, stronger effect = lower value 1.03 | S. cerevisiae deletion strains, locus YPL106C, strain sse1, stronger effect = lower value 1.02 | S. cerevisiae deletion strains, locus YPL240C, strain hsp82, stronger effect = lower value 1.03 | S. cerevisiae deletion strains, locus YPL241C, strain CIN2, stronger effect = lower value 1.01 | S. cerevisiae deletion strains, locus YPL256C, strain CLN2, stronger effect = lower value 0.992 | S. cerevisiae deletion strains, locus YPR119W, strain clb2, stronger effect = lower value 1.01 | S. cerevisiae deletion strains, locus YPR141C, strain kar3, stronger effect = lower value 1.01 | S. cerevisiae deletion strains, locus YPR163C, strain tif3, stronger effect = lower value 1.02 | S. cerevisiae deletion strains, locus YPR167C, strain met16, stronger effect = lower value 1.01 | S. cerevisiae deletion strains, strain wtn01, stronger effect = lower value 1.03 | S. cerevisiae strains, strain wild type, stronger effect = lower value 1.02
